Drawing on article PMC11006913, this text covers binding signal for 26 sequences.

Test in all cases: PBM; 200 nM protein, PBS
What all share (settings): dsDNA, one strand shown

Test [1] addresses NKX2-5 (Homo sapiens, UniProt P52952 125-210, R139K).
The target in test [2] is NKX2-5 (Homo sapiens, UniProt P52952 125-210).
The target in test [3] is HOXD13 (Homo sapiens, UniProt P35453 263-343, T313R).
In test [4] the target is HOXD13 (Homo sapiens, UniProt P35453 263-343).
Test [5] deals with HOXD13 (Homo sapiens, UniProt P35453 263-343, T313A).
Test [6] addresses NKX3-2 (Homo sapiens, UniProt P78367 192-278, P234S).
The target of test [7] is NKX3-2 (Homo sapiens, UniProt P78367 192-278).
The target in the next test is CRX (Homo sapiens, UniProt O43186 26-111, R41L).
For a further test, the target named is T1, NKX2-6 (Homo sapiens, UniProt A6NCS4 118-204, R150C).
T1 sequence: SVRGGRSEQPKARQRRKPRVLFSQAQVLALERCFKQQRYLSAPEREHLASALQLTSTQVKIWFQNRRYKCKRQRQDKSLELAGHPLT

Sequence of NKX2-5 (Homo sapiens, UniProt P52952 125-210) (P52952 125-210): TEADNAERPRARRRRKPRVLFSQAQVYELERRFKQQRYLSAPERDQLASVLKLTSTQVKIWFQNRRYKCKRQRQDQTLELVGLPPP
Sequence of HOXD13 (Homo sapiens, UniProt P35453 263-343, T313A) (P35453 263-343 T313A): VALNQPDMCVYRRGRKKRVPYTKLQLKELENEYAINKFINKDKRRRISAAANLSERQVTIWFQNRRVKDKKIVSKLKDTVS
Sequence of HOXD13 (Homo sapiens, UniProt P35453 263-343, T313R) (P35453 263-343 T313R): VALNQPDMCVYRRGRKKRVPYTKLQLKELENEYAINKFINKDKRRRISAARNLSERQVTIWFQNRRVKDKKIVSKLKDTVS
Sequence of HOXD13 (Homo sapiens, UniProt P35453 263-343) (P35453 263-343): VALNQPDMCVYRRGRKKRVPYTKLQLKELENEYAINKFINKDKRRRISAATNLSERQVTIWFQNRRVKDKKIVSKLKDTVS
Sequence of NKX2-5 (Homo sapiens, UniProt P52952 125-210, R139K) (P52952 125-210 R139K): as the sequence (P52952 125-210) above, with R15K counted along it
Sequence of NKX3-2 (Homo sapiens, UniProt P78367 192-278) (P78367 192-278): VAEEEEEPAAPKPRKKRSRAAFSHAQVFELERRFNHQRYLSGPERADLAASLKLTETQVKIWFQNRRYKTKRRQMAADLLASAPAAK
Sequence of NKX3-2 (Homo sapiens, UniProt P78367 192-278, P234S) (P78367 192-278 P234S): as the sequence (P78367 192-278) above, with P43S counted along it
Sequence of CRX (O43186 26-111 R41L): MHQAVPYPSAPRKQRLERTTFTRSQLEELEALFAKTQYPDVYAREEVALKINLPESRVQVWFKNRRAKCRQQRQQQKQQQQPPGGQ

Take GCAAAGTA: the binding signal in the test with NKX2-5 [1] is 10.7 upbm affinity estimate (log intensity, higher = more binding, comparable within an allelic series); with NKX2-5 [2], 10.8 upbm affinity estimate (log intensity, higher = more binding, comparable within an allelic series).

Regarding ATTAATGA, the binding signal was 10.7 upbm affinity estimate (log intensity, higher = more binding, comparable within an allelic series) in the test with HOXD13 [3]; 11.9 upbm affinity estimate (log intensity, higher = more binding, comparable within an allelic series) in the test with HOXD13 [4]; 11.7 upbm affinity estimate (log intensity, higher = more binding, comparable within an allelic series) with HOXD13 [5].

GCCGGCAA: the binding signal was 9.18 upbm affinity estimate (log intensity, higher = more binding, comparable within an allelic series) with NKX2-5 [1] and 8.86 upbm affinity estimate (log intensity, higher = more binding, comparable within an allelic series) in the test with NKX2-5 [2].

For the sequence GTTAATTA, the binding signal with HOXD13 [3] is 10.7 upbm affinity estimate (log intensity, higher = more binding, comparable within an allelic series); with HOXD13 [5] it was 11.6 upbm affinity estimate (log intensity, higher = more binding, comparable within an allelic series).

As to ATCCTTAG, the binding signal is 10.5 upbm affinity estimate (log intensity, higher = more binding, comparable within an allelic series) with NKX2-5 [1] and 10.5 upbm affinity estimate (log intensity, higher = more binding, comparable within an allelic series) with NKX2-5 [2].

On to CCTGGCAG, for which the binding signal with NKX2-5 [1] is 8.78 upbm affinity estimate (log intensity, higher = more binding, comparable within an allelic series); in the test with NKX2-5 [2], 8.78 upbm affinity estimate (log intensity, higher = more binding, comparable within an allelic series).

On to GGTAATTA, for which the binding signal with NKX3-2 [6] is 11.7 upbm affinity estimate (log intensity, higher = more binding, comparable within an allelic series); with NKX3-2 [7], 11.7 upbm affinity estimate (log intensity, higher = more binding, comparable within an allelic series).

Consider CACTGCCG, for which the binding signal is 9 upbm affinity estimate (log intensity, higher = more binding, comparable within an allelic series) in the test with NKX2-5 [1] and 8.89 upbm affinity estimate (log intensity, higher = more binding, comparable within an allelic series) with NKX2-5 [2].

Regarding ACCGCGGC, the binding signal with NKX2-5 [1] is 8.83 upbm affinity estimate (log intensity, higher = more binding, comparable within an allelic series); in the test with NKX2-5 [2] it was 8.84 upbm affinity estimate (log intensity, higher = more binding, comparable within an allelic series).

For the sequence ACTTATCG, the binding signal with NKX2-5 [1] is 11.2 upbm affinity estimate (log intensity, higher = more binding, comparable within an allelic series); with NKX2-5 [2], 11.2 upbm affinity estimate (log intensity, higher = more binding, comparable within an allelic series).

Take ATTAATTA: the binding signal with HOXD13 [3] is 10.8 upbm affinity estimate (log intensity, higher = more binding, comparable within an allelic series); with HOXD13 [4] it was 11.8 upbm affinity estimate (log intensity, higher = more binding, comparable within an allelic series); in the test with HOXD13 [5], 11.6 upbm affinity estimate (log intensity, higher = more binding, comparable within an allelic series).

On to GATGAGTA, for which the binding signal is 11 upbm affinity estimate (log intensity, higher = more binding, comparable within an allelic series) with NKX2-5 [1] and 10.9 upbm affinity estimate (log intensity, higher = more binding, comparable within an allelic series) with NKX2-5 [2].

As to CCCGTCAG, the binding signal with NKX2-5 [1] was 9.01 upbm affinity estimate (log intensity, higher = more binding, comparable within an allelic series); with NKX2-5 [2] it was 9.04 upbm affinity estimate (log intensity, higher = more binding, comparable within an allelic series).

In the case of ACAGCGCC, the binding signal with NKX2-5 [1] is 8.89 upbm affinity estimate (log intensity, higher = more binding, comparable within an allelic series); with NKX2-5 [2] it was 8.85 upbm affinity estimate (log intensity, higher = more binding, comparable within an allelic series).

For TAATTAAA, the binding signal with HOXD13 [3] was 10.8 upbm affinity estimate (log intensity, higher = more binding, comparable within an allelic series); with HOXD13 [4], 11.8 upbm affinity estimate (log intensity, higher = more binding, comparable within an allelic series); with HOXD13 [5], 11.7 upbm affinity estimate (log intensity, higher = more binding, comparable within an allelic series).

Regarding CCACTAGA, the binding signal with NKX2-5 [1] is 11.3 upbm affinity estimate (log intensity, higher = more binding, comparable within an allelic series); with NKX2-5 [2], 11.2 upbm affinity estimate (log intensity, higher = more binding, comparable within an allelic series).

For the sequence CTAATTAA, the binding signal in the test with HOXD13 [3] was 10.8 upbm affinity estimate (log intensity, higher = more binding, comparable within an allelic series); in the test with HOXD13 [4] it was 11.8 upbm affinity estimate (log intensity, higher = more binding, comparable within an allelic series); with HOXD13 [5] it was 11.6 upbm affinity estimate (log intensity, higher = more binding, comparable within an allelic series).

On to CAATACTC, for which the binding signal with NKX2-5 [1] was 10.2 upbm affinity estimate (log intensity, higher = more binding, comparable within an allelic series); with NKX2-5 [2], 10.2 upbm affinity estimate (log intensity, higher = more binding, comparable within an allelic series).

Regarding TAATTATA, the binding signal with HOXD13 [3] is 10.7 upbm affinity estimate (log intensity, higher = more binding, comparable within an allelic series).

For the sequence GCTAATTA, the binding signal was 11.7 upbm affinity estimate (log intensity, higher = more binding, comparable within an allelic series) in the test with NKX3-2 [6] and 11.7 upbm affinity estimate (log intensity, higher = more binding, comparable within an allelic series) in the test with NKX3-2 [7].

Take GGCTCTTA: the binding signal is 11.7 upbm affinity estimate (log intensity, higher = more binding, comparable within an allelic series) in the test with NKX2-5 [1] and 11.6 upbm affinity estimate (log intensity, higher = more binding, comparable within an allelic series) in the test with NKX2-5 [2].

For the sequence ATTAATTG, the binding signal in the test with HOXD13 [3] is 10.7 upbm affinity estimate (log intensity, higher = more binding, comparable within an allelic series).

In the case of ACTCTACT, the binding signal was 10.7 upbm affinity estimate (log intensity, higher = more binding, comparable within an allelic series) in the test with NKX2-5 [1] and 10.8 upbm affinity estimate (log intensity, higher = more binding, comparable within an allelic series) with NKX2-5 [2].

In the case of AATTAATA, the binding signal with HOXD13 [3] is 10.9 upbm affinity estimate (log intensity, higher = more binding, comparable within an allelic series); in the test with HOXD13 [4] it was 11.7 upbm affinity estimate (log intensity, higher = more binding, comparable within an allelic series); with HOXD13 [5] it was 11.7 upbm affinity estimate (log intensity, higher = more binding, comparable within an allelic series).

As for AATTAATC, in the test with CRX, the binding signal is 12.5 upbm affinity estimate (log intensity, higher = more binding, comparable within an allelic series).

With GGCAGGCC, the binding signal was 9.24 upbm affinity estimate (log intensity, higher = more binding, comparable within an allelic series) with NKX2-6; 9.41 upbm affinity estimate (log intensity, higher = more binding, comparable within an allelic series) in the test with HOXD13 [3]; 9.41 upbm affinity estimate (log intensity, higher = more binding, comparable within an allelic series) with HOXD13 [4]; 9.35 upbm affinity estimate (log intensity, higher = more binding, comparable within an allelic series) with HOXD13 [5].
